SMILES strings stand for the structures. Screen size: about 13,000 compounds; about 3,200 (25%) showed an effect of 50% or more. The list shows a part of the results.

What is called % Inhibition is the change of the read-out against control, counted positive when it falls.

This experiment has as its system P. falciparum stage V gametocytes. The arrangement: BacTiter-Glo ATP luminescence viability of purified stage V gametocytes in 384-well plates, per cent inhibition versus DMSO. The following applies: 48 h, 5 µM; inhibitor.
As to `O=C(/C=C/c1ccc(Cl)c(Cl)c1)NCCCCCCN1CCN(C(=O)Nc2cc(F)cc(F)c2)CC1` [TCMDC-135832], the “% Inhibition” value is on record as -49.78%.

In the case of `O=C(/C=C/c1ccc(Cl)c(Cl)c1)NCCCCCN1CCCC(CNC(=O)c2sc3ccccc3c2Cl)C1` (stereo not drawn) [TCMDC-139583], the “% Inhibition” value is listed as 81.46%.

In the case of `Cc1cccc2[nH]c(-c3ccc(-c4cccc(NC(=O)C(=O)c5cccn5C)c4)cc3)nc12` [TCMDC-136907], the “% Inhibition” value is 90.5%.

On to `CCOC(=O)CNC(=O)N1CCN(C(=O)NCC(=O)OCC)CC1` [TCMDC-138998], for which the “% Inhibition” value stood at -3.887%.

For the compound `COc1cc(Nc2nccc(N3CCC(NC(=O)C4COc5ccccc5O4)C3)n2)cc(OC)c1OC` (stereo not drawn) [TCMDC-133625], the “% Inhibition” value stood at -0.8923%.

Consider `CCNc1cc(C(=O)N[C@@H](Cc2ccccc2)[C@H](O)CNC2CCCCC2)cc(N2CCCCS2(=O)=O)c1` [TCMDC-134676], for which the “% Inhibition” value is given as 26.1%.

Take `CS(=O)(=O)CCNc1nccc(N2CCc3ncnc(Nc4ccc(OCc5cccc(F)c5)c(Cl)c4)c3C2)n1` [TCMDC-135425]: the “% Inhibition” value is 8.296%.

Turning to `COc1ccc(-c2cccc(NC(=O)c3ccc(Cl)cc3)c2)cc1CN(C)CCN(C)C` [TCMDC-132605], the “% Inhibition” value stood at -10.06%.

Take `Oc1cccc(CNCCCN(Cc2ccccc2)c2ccccc2)c1` [TCMDC-137875]: the “% Inhibition” value is 12.29%.

With `CCN(CC)Cc1cc(Nc2c3ccc(Cl)cc3nc3cccc(OC)c23)ccc1O` [TCMDC-139222], the “% Inhibition” value is 106.6%.

Consider `COc1cc(F)c2ncc(Cl)c(CCN3CCC(NCc4ccc5c(n4)NC(=O)CO5)CC3)c2c1` [TCMDC-135621], for which the “% Inhibition” value was -16.17%.

As to `CC1CCN(C(=O)[C@H](Cc2c[nH]c3ccccc23)NS(=O)(=O)c2ccc(Cl)cc2)CC1` [TCMDC-125035], the “% Inhibition” value came out at 69.39%.

`NCCCNc1ccnc2cc(Cl)ccc12` [TCMDC-123921]: the “% Inhibition” value is 17.37%.

As for `COc1ccc(C2CCC(NCCCCNC(=O)c3ccc(NC(=O)c4ccc(Cl)cc4)cc3)CC2)cc1` (stereo not drawn) [TCMDC-138582], the “% Inhibition” value is 60.8%.

In the case of `Cc1cc(NCC(c2ccccc2)c2ccccc2)nc(NCc2ccc(C(F)(F)F)cc2)n1` [TCMDC-138302], the “% Inhibition” value was determined as 69.12%.

As to `Cc1nnc2c(N(C(=O)NCCc3ccccc3)C(=O)NCCc3ccccc3)cc3cc(Cl)ccc3n12` [TCMDC-135524], the “% Inhibition” value is given as 21.17%.

For `O=C(NCCc1ccccc1)N(Cc1ccccc1-c1ccc(CNC2CCCC2)cc1)C1CCN(Cc2ccccc2)CC1` [TCMDC-140613], the “% Inhibition” value stood at 98.8%.

In the case of `O=C(Nc1cccc(CN2CCCN(Cc3ccsc3)CC2)c1)c1ccc(-c2ccccc2)cc1` [TCMDC-141840], the “% Inhibition” value was found to be 82.52%.

As for `O=C(/C=C/c1ccc(Cl)c(Cl)c1)NCCCCCN1CCC(CCNC(=O)/C=C/c2cc(C(F)(F)F)ccc2F)CC1` [TCMDC-140005], the “% Inhibition” value was -14.45%.

Take `Brc1cnc(NC2=NCCN2)c(Br)c1` [TCMDC-131680]: the “% Inhibition” value is on record as 12.04%.

As to `CC[C@H]1CN(C/C=C/c2ccc(OC)cc2)CC[C@H]1CCCc1ccnc2ccc(O)cc12` [TCMDC-140258], the “% Inhibition” value was found to be -1.76%.

Turning to `CN1CCC(C(=O)Nc2cccc(-c3cccc(-c4nc5ccc(F)cc5[nH]4)c3)c2)CC1` [TCMDC-132181], the “% Inhibition” value turned out to be 91.35%.

As for `COC(=O)c1sc2ccccc2c1NC(=O)c1ccc(C)c(C)c1` [TCMDC-125650], the “% Inhibition” value was 21.99%.

Turning to `Cc1nc(-c2cccc3c(NC(=O)N4CCc5cc6nccc(N7CCN(C)CC7)c6cc54)cccc23)no1` [TCMDC-139370], the “% Inhibition” value came to -51.93%.

As for `Cc1cccc2nc(-c3ccc(-c4ccc(CNCCNC(=O)c5ccnn5C)cc4)s3)[nH]c12.O=C(O)C(F)(F)F` [TCMDC-133009], the “% Inhibition” value is on record as 4.683%.

In the case of `CC(=O)Nc1ccc(C(=O)Nc2cccc(-c3ccc(-c4nc5ccccc5[nH]4)cc3)c2)cn1` [TCMDC-136827], the “% Inhibition” value was 76.21%.

As for `Cc1cc(Nc2ccc(O)cc2)nc2cccc(O)c12` [TCMDC-124414], the “% Inhibition” value was -26.97%.

Take `N#Cc1ccc(-c2ccc(C(=O)NCCCCN3CCC(c4ccc5c(c4OCc4ccncc4)CCCC5)CC3)cc2)cc1` [TCMDC-138732]: the “% Inhibition” value is reported as 54.86%.

Consider `Nc1ncc(-c2ccc(F)cc2)c2ccc(-c3cccc(F)c3)cc12` [TCMDC-134502], for which the “% Inhibition” value was -15.75%.

`CC(C)c1ccc(N2CCN(CCCCNC(=O)c3ccc(NC(=O)c4cc(Cl)cc(Cl)c4)cc3)CC2)cc1` [TCMDC-138232]: the “% Inhibition” value is -31.61%.

Consider `CC1(C)[C@H]2CC[C@@H](CNc3nc(NCC(=O)Nc4ccc5ccccc5c4)nc(N4CCC(N5CCCC5)CC4)n3)[C@@H]1C2` [TCMDC-139977], for which the “% Inhibition” value is listed as 10.19%.

For `COc1cccc(C(=O)C2CC2CN(C)CCC(O)c2ccc(Cl)c(Cl)c2)c1` (stereo not drawn) [TCMDC-136793], the “% Inhibition” value is 24.64%.

Regarding `Cc1cc2c(cc1C(F)(F)F)N(C(=O)Nc1ccc(C(=O)NC3CCN(Cc4ccccc4)C3)cc1)CC2` (stereo not drawn) [TCMDC-139871], the “% Inhibition” value came to 23.78%.

As to `CN(C)CCCn1cc(C(=O)OC2CC3CCC(C2)N3C)c2cc(-c3ccccc3)ccc21` (stereo not drawn) [TCMDC-139094], the “% Inhibition” value turned out to be 100.6%.

Regarding `CCN(CCCN1CCCCC1)c1cc(C)nc(Nc2cccc(OC(F)(F)F)c2)n1` [TCMDC-132429], the “% Inhibition” value is recorded as -20.04%.

On to `COC(=O)c1cccc(CNCc2cccc(-c3ccc(-c4nc5cccc(C)c5[nH]4)s3)c2)c1.O=C(O)C(F)(F)F` [TCMDC-132956], for which the “% Inhibition” value is -38.48%.

With `O=C(CCC(=O)c1ccc2c3c(cccc13)CC2)NC1CCC(CN2CCC(c3c[nH]c4ccccc34)CC2)CC1` (stereo not drawn) [TCMDC-139897], the “% Inhibition” value is 7.494%.

On to `COc1ccc(N2CCN(CCCCNCc3ccc(NC(=O)c4cc(Cl)cc(Cl)c4)cc3)CC2)c(OC)c1` [TCMDC-138226], for which the “% Inhibition” value is recorded as 99.96%.

Consider `CCCCCC(NCCCC)c1ccc(OCCOc2ccc(C(CCCCC)NCCCC)cc2)cc1` (stereo not drawn) [TCMDC-137613], for which the “% Inhibition” value turned out to be 107.4%.
